EBV gp42 inh: Epstein-Barr virus gp42 inhibitors, primary screen, biochemical, uHTS, fluorescence polarization. Fluorescence polarization binding assay, mP read-out. inhibition, % (tested at 21.74 µM). 220,000 tested, 0.42% active. Glycoprotein 42 (Epstein-Barr virus (strain AG876)), Q1HVG2; in the data active means inhibition above about 50%
Target sequence (Q1HVG2 whole entry, looked up): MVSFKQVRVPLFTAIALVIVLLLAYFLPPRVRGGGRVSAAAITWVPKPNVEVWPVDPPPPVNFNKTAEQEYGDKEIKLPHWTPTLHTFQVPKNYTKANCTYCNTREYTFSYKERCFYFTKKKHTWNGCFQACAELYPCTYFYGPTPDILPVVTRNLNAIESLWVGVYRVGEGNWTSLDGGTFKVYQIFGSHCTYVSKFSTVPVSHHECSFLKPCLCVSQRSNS
Bcl-xL primary: inhibitors of human Bcl-xL, primary screen, biochemical, fluorescence polarization, HTS; GST-Bcl-xL / FITC-Bim BH3 peptide fluorescence polarization; 320,000 tested, 0.7% active; inhibition, % at 10.9 µM; Bcl-2-like protein 1 (Homo sapiens), Q07817;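 active means inhibition above the mean of all tested compounds plus 3 SD, cutoff set per campaign, cut at about 30% in these data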;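 further: 0% = DMSO wells and 100% = unlabeled Bim-BH3 peptide competitor; inhibitors lower millipolarization by displacing the labeled peptide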
E coli Lon inh: inhibitors of E. coli Lon protease, primary screen, biochemical, fluorescence polarization | 360,000 tested, 0.42% active | P0A9M0 | purified E. coli Lon protease | inhibition, % at 7.94 µM; in the data active means inhibition above about 13%, passing the limit was not always enough;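 further: 0% = enzyme with probe and DMSO and 100% = no enzyme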
GLD-1 TGE inh: GLD-1/TGE RNA complex disruptors, primary screen, biochemical, fluorescence polarization | inhibition, % at 5.96 µM | 320,000 tested, 0.44% active | purified GLD-1 + fluorescein TGE RNA | Female germline-specific tumor suppressor gld-1 (Caenorhabditis elegans), Q17339;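 active means percent inhibition above a per-plate cutoff, the plate mean of test compounds plus 3 SD, cut at about 30% in these data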;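 further: 0% = DMSO wells with GLD-1 and probe and 100% = wells lacking GLD-1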
MCL1 BIM primary: inhibitors of MCL1 binding to BIM-BH3, primary screen, biochemical, fluorescence polarization. Induced myeloid leukemia cell differentiation protein Mcl-1 (Homo sapiens), Q07820. inhibition, % at 10.9 µM. 320,000 tested, 0.68% active. GST-MCL1 / FITC-Bim-BH3 fluorescence polarization;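 active means inhibition above the mean inhibition of all tested compounds plus 3 SD, set per campaign, cut at about 40% in these data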;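 further: 0% = DMSO wells and 100% = unlabeled Bim-BH3 peptide control; higher means more loss of mP so more displacement of Bim peptide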
Target sequence (Q07820 whole entry, looked up): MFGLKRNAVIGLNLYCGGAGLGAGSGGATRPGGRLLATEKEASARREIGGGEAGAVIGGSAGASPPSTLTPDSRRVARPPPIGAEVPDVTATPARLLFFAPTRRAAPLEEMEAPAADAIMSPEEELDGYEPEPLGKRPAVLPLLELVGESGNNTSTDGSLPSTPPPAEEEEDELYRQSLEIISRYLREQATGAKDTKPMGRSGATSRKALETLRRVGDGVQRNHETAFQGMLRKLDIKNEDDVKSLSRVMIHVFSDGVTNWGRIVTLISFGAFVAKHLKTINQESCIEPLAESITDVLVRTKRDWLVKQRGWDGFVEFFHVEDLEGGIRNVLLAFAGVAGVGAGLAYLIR
MEX-5 binding: MEX-5 zinc finger RNA-binding disruptors – biochemical, C. elegans, fluorescence polarization, MLPCN library, primary screen; MEX-5/FITC-TCR2 RNA binding; stronger effect = lower value; activity score (negative = inhibition of binding), % at 10 µM; Zinc finger protein mex-5 (Caenorhabditis elegans), Q9XUB2; AID 1832, 2009; 300,000 tested, 0.38% active;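 active means inhibition past about -25% in most replicates, and total fluorescence under double the plate's negative control median, limit read from the data; inconclusive means replicates evenly split on the limit, or fluorescence at least double controls; inactive means too little inhibition in most replicates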;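 further: 0% = DMSO and -100% = 5 µM competing unlabeled TCR2 RNA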
E coli Lon conf: E. coli Lon protease inhibitor retest, confirmation, biochemical, fluorescence polarization | 1,400 tested, 31% active | inhibition, % at 7.94 µM | purified E. coli Lon | shares compounds with E coli Lon inh; in the data active means inhibition above about 16%;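 further: 0% = enzyme with probe and DMSO and 100% = no enzyme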
An asterisk follows results filed as active; ? = inconclusive; / = not tested or not shown; + = active, no number. An excerpt weighted towards active compounds, which were near 1.5% of everything screened.

SMILES | EBV gp42 inh | Bcl-xL primary | E coli Lon inh | GLD-1 TGE inh | MCL1 BIM primary | MEX-5 binding | E coli Lon conf
Cc1ccc(-c2[nH]c3cc(C(N)=O)ccc3c(=O)c2O)cc1 | -14 | 9 | 76* | 1 | 6 | -70* | 46*
COc1ccc(C)cc1NC(=O)Nc1ccc(C(=O)N2CCCC2)cc1 | / | 4 | -4 | 2 | 0 | 1 | /
COc1cccc(C(=O)CN2C(=O)C(C)(C)Oc3ccc(C(=O)N4CCOCC4)cc32)c1 | / | 0 | 128* | 2 | -1 | 2 | -5
COC(=O)C(C)Sc1nnc(Cc2cc(=O)[nH]c(=O)[nH]2)n1-c1ccc(Cl)cc1 (stereo unspecified) | 0 | 21 | 37* | 27 | 21 | -15 | 8
O=C(NCCc1ccccc1)C1CCN(S(=O)(=O)N2CCCCCC2)CC1 | -12 | 3 | 35* | 2 | 1 | -1 | 19*
O=C1C=C(N2CCOCC2)c2cccc3cccc1c23 | / | / | 183* | / | / | / | 6
O=C(NCc1ccncc1)C(F)(F)C(F)(F)C(=O)NCc1ccncc1 | -11 | -1 | 17* | 6 | 4 | -1 | -4
O=C(Nc1ccc(OCC(=O)N2CCOCC2)cc1)c1ccccc1Cl | / | 3 | 22* | 3 | 4 | 1 | 0
COc1ccc(C(=O)N2CCC(C(=O)O)CC2)c2ccccc12 | / | 4 | 1 | 4 | -1 | -3 | /
CCCNC(=O)c1ccc2c(=O)c(O)c(-c3ccsc3)[nH]c2c1 | -8 | 8 | + | 4 | 6 | ? | 182*
CCOC(=O)N1CCN(CC(=O)c2ccc(O)cc2O)CC1 | / | 6 | 25* | 41* | 2 | ? | 29*
CC(C)OC(=O)c1cc2c(ccn2C)n1CC(=O)N(Cc1ccccc1)c1ccc(F)cc1 | 20 | 9 | 12 | 25 | 14 | -1 | /
COC(=O)C1=C(C)N(Cc2ccccc2)C(=NCc2ccc(OC)cc2)N[C@H]1c1ccccc1 | / | / | -11 | -7 | / | / | /
NNC(=O)CSc1ncc(-c2ccccc2)[nH]1 | -8 | -1 | 15* | -5 | 5 | 1 | -4
Cc1cc(CN(C)C(=O)c2cc(COc3ccc(F)cc3Cl)on2)n[nH]1 | -4 | 6 | 32* | -3 | -1 | 0 | -4
CC(=O)c1ccc(OCc2nnn(CC(=O)O)c2-c2ccccc2)cc1 | / | / | 9 | / | / | / | /
COc1ccc(/C=C/C(=O)N2CCN(c3ccccn3)CC2)c(OC)c1OC | / | -1 | 62* | 3 | -1 | 2 | -5
CCOC(=O)/C(C#N)=C(C)/C=C1\Sc2ccccc2N1CC | -15 | 7 | 42* | -147 | 6 | ? | -261
Cc1ccc(/C=C2\C(=N)N3N=C(CC(=O)N4CCOCC4)SC3=NC2=O)o1 | / | 11 | -29 | 6 | 11 | -5 | /
CCCCC1=CC2=C(c3ccco3)C(=O)C(C)(OC(=O)c3ccc(OC)cc3)C(=O)C2=CN1CC1CC1 (stereo unspecified) | 20 | 18 | 39* | 14 | 13 | -7 | 20*
CCOC(=O)N/N=C(/C)c1cccc(-n2cnnn2)c1 | -8 | 2 | 2 | -7 | 3 | 1 | /
O=c1[nH]cnc2sc3c(c12)CCN(Cc1ccccc1)C3 | -1 | 33* | 25* | 10 | 35 | 11 | 11
N#CC1=C(N)Oc2ccc3ccc(O)cc3c2C1c1ccsc1 (stereo unspecified) | 161* | / | + | / | / | -47* | +
O=C(c1ccncc1)N1CCN(S(=O)(=O)c2cccc(C(F)(F)F)c2)CC1 | / | 0 | -10 | -1 | -2 | / | /
C=CCOc1ccccc1CNc1cccc(F)c1 | -8 | -1 | -8 | 1 | 0 | 0 | /
SMILES | EBV gp42 inh | Bcl-xL primary | E coli Lon inh | GLD-1 TGE inh | MCL1 BIM primary | MEX-5 binding | E coli Lon conf
CCN(CC)C(=O)CN(c1ccc2c(c1)OCO2)S(C)(=O)=O | -13 | -1 | -6 | 1 | 3 | 2 | /
Cc1cc2cc(CNC(=O)c3ccc(S(=O)(=O)N(C)C)cc3)ccc2n1C | -6 | 10 | 26* | 14 | 11 | -4 | 6
O=C(NCCc1ccccc1)C(=O)c1c(-c2ccccc2)cc2ccccn12 | -14 | 2 | -5 | -1 | 4 | 1 | /
COCCn1c(Cc2ccccc2)nnc1SCC(=O)N1CCCC1=O | / | -20 | 0 | 3 | -12 | / | /
CC1CCC(NC(=O)CCS(=O)(=O)c2ccc3c(c2)NC(=O)CS3)CC1 (stereo unspecified) | / | 5 | -3 | -6 | 1 | 0 | /
Cn1c2ccccc2c(=O)c2ccc(NCCc3cccs3)cc21 | / | / | 92* | 79* | / | / | 23*
CC(=O)Nc1cc(-c2ccc(CO)cc2)cn2c(-c3cccc(C(F)(F)F)c3)cnc12 | / | / | -14 | / | / | / | /
COc1cccc(NC(=O)CN(C)C(=O)Cc2n[nH]c(=O)c3ccccc23)c1 | / | 4 | 19* | 1 | 2 | / | -6
O=C1C=CC(=Nc2ccc3c(c2)Cc2cc(F)ccc2-3)O1 | / | / | -9 | / | / | / | /
O=C1[C@H]2[C@@H](c3ccccc3)N[C@]3(CCCN(Cc4ccco4)C3=O)[C@H]2C(=O)N1Cc1ccccc1 | / | / | 96* | / | / | / | -4
CCOC(=O)c1c2c3c(c(Cl)ccc3[nH]c1=O)C(=O)c1ccccc1-2 | 15 | / | 17* | / | / | -1 | 38*
Oc1ccc(Nc2nc(-c3ccccc3O)nc3ccccc23)cc1 | / | / | 2 | / | / | -2 | /
COc1ccc(C2=CC3=C(Br)C(=O)C(C)(O)C(=O)C3=CO2)cc1 (stereo unspecified) | -1 | 23 | 7 | 9 | 18 | -7 | /
CCCNC(=O)c1ccc2c(=O)c(O)c(-c3ccc(F)cc3)[nH]c2c1 | -15 | 6 | 163* | 8 | 2 | -90* | 100*
Cc1ccc2occ(CN3CCN(Cc4ccccc4)CC3)c(=O)c2c1 | -2 | -3 | / | 3 | -9 | 0 | /
Cc1ccc(C)c(C2C(=O)c3ccccc3C2=O)c1 | / | 4 | 7 | 5 | 5 | -2 | /
CN(C)Cc1csc(NC(=O)Nc2ccccc2Oc2ccccc2)n1 | / | / | 86* | / | / | / | 6
O=C1c2cccc3c(N4CCCCC4)ccc(c23)C(=O)N1CCO | -1 | 49* | 126* | -3 | 27 | -26* | -76

High-throughput results deposited in PubChem BioAssay by several laboratories.
